Most compounds without a hit are left out; they make up all but 19% or so of the library.
TDP1 block: qHTS Assay for Inhibitors of Tyrosyl-DNA Phosphodiesterase (TDP1). Tyrosyl-DNA phosphodiesterase 1 (Homo sapiens), Q9NUW8. Potency, µM (doses to about 130 µM), for inactives: at the highest dose activity change, negative = inhibition, most hits filed as inhibitors. recombinant TDP1, AlphaScreen DNA substrate cleavage. 350,000 tested, 0.28% active; note: potency is the fitted concentration of half-maximal effect; nearly all actives have a fitted effect of over 40% in size
Target sequence (Q9NUW8 whole entry, looked up): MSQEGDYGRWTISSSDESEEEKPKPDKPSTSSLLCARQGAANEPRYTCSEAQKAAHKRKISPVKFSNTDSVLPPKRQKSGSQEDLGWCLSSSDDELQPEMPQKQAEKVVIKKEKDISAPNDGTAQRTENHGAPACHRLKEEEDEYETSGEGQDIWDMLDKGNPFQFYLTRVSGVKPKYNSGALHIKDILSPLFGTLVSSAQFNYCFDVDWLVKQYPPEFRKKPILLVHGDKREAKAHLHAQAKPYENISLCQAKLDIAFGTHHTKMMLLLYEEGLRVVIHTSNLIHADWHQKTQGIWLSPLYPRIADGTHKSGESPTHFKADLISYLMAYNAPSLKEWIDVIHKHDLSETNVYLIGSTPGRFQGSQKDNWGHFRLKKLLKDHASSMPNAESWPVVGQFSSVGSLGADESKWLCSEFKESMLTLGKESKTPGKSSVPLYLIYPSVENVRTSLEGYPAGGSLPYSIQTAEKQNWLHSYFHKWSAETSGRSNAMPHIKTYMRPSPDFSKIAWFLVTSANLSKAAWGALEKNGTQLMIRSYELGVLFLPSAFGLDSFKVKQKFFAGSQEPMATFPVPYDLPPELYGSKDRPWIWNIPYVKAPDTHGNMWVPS
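Signal: AlphaScreen proximity between streptavidin donor and anti-FITC acceptor beads on intact substrate. Reaction: Tdp1 1 nM, substrate 15 nM final, 5 min RT after 15 min compound preincubation.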
Giardia kill: Small Molecules that selectively kill Giardia lamblia: qHTS; Giardia lamblia trophozoite viability; activity change, % at 7.66 µM, hits read low; AID 540267, 2011; 340,000 tested, 0.15% active; in the data active = activity change below about -80%; inconclusive = between about -30% and that limit;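 note: parasites exposed to compound for two days anaerobically before the ATP read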
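Each well holds 100 Giardia trophozoites and compound. After two days (48 hrs) at 37 deg C in anaerobic conditions, ATP is quantified by luminescence.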
ELG1 DNA repair: qHTS screen for small molecules that inhibit ELG1-dependent DNA repair in human embryonic kidney (HEK293T) cells expressing luciferase-tagged ELG1; Potency, µM (top dose mostly 46.1 µM), without a hit: at the top dose activity change, negative = inhibition, most hits filed as inhibitors; 330,000 tested, 2.3% active; HEK293T ELG1-luciferase reporter, luminescence, 16 h; DNA damage induced by 5-fluorouridine; note: potency is the fitted concentration of half-maximal effect; nearly all actives have a fitted effect of over 55% in size
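Quantitative HTS, concentration-response format. 2,000 cells/well co-treated with 5-fluorouridine and compound, 16 hr in 5% CO2 at 37 °C; ONE-Glo luminescence read after 30 min.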
IL-1B inflam inh: qHTS for Inhibitors of Inflammasome Signaling: IL-1-beta AlphaLISA Primary Screen. 360,000 tested, 4.7% active. THP-1 LPS/ATP IL-1B secretion, AlphaLISA, 16 h; stronger effect = lower value. activity change, % at 57.5 µM; in the data active = activity change below about -50%; inconclusive = mostly about -30% to -49%
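Secreted IL-1B measured by AlphaLISA bead assay after 16 h compound exposure of THP-1 cells; compounds (final up to 57.5 uM) added 1 h before LPS (250 ng/mL) and ATP (1.25 mM) stimulation; lower signal means less secretion.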
TDP1 cell CPT: qHTS for Inhibitors of human tyrosyl-DNA phosphodiesterase 1 (TDP1): qHTS in cells in presence of CPT | 420,000 tested, 12% active | AID 686979, 2013 | chicken DT40 Tdp1-/-;hTDP1 cells + 20 nM CPT, ATP luminescence, 48 h | Potency, µM (series often up to 46.2 µM), without a hit: top-dose activity change, negative = growth inhibition, hits mostly inhibitors; note: potency is the fitted concentration of half-maximal effect; nearly all actives have a fitted effect of over 55% in size
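Cell growth measured by CellTiter-Glo luminescence after a minimum 48 h, 37 C compound exposure with 20 nM CPT in Tdp1-knockout DT40 cells stably expressing hTDP1, seeded 400/well; qHTS titration format.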
TDP1 cell noCPT: qHTS for Inhibitors of human tyrosyl-DNA phosphodiesterase 1 (TDP1): qHTS in cells in absence of CPT. DT40 Tdp1-/- hTDP1 cells, no CPT, ATP luminescence, 48 h. Potency, µM (series often up to 46.2 µM), for the others: at the top dose activity change, negative = growth inhibition, actives largely listed as inhibitors. 420,000 tested, 15% active. AID 686978, 2013; note: potency is the fitted concentration of half-maximal effect; nearly all actives have a fitted effect of over 55% in size
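Seeded 400 DT40-hTDP1 cells/well (vehicle DMSO, no 20 nM CPT); pinned compounds; ≥48 hr at 37 °C; CellTiter-Glo luminescence as viability measure.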
* marks the source's active call; other numbers are inactive results; u = inconclusive; x = no result given; ! = not confirmed by another sample; [ ] = another dose, or the depositor's remark. Unless noted, calls come from the whole dose curve; as a rule, active = well fitted curve in the direction sought with a large enough effect; inconclusive = small, poorly fitted or top-dose-only effect, or another doubt; inactive = no such curve, though single readings can be large; an effect the other way counts as inactive or inconclusive. % is set by controls: 0 for no effect and ±100 for the full control effect.

SMILES	TDP1 block	Giardia kill	ELG1 DNA repair	IL-1B inflam inh	TDP1 cell CPT	TDP1 cell noCPT
c1ccc(-c2n[nH]c(-c3ccccn3)n2)cc1	0.0%	5.0	u	-12.1	u	u
CCN(CC)S(=O)(=O)c1cc(NS(=O)(=O)c2cccs2)ccc1C	0.2%	7.1	-19.5%	13.8	-22.7%	5.8µM*
N#Cc1cnn(-c2ccc([N+](=O)[O-])cc2[N+](=O)[O-])c1N	x	x	x	33.6	13µM*	18.4µM*
CC(=O)c1cccc(NC(c2ccc(F)cc2)c2nnc(-c3ccccc3)o2)c1 (centres undefined)	-2.8%	x	x	x	u	18.4µM*
CCOc1ccc(CCNC(=O)CSc2cc(=O)n(C)c3ccccc23)cc1OCC	2.3%	-1.3	-10.4%	-2.0	-29.3%	u
CC12CCC(C(=O)N3CCC(Cc4ccccc4)CC3)(C(=O)C1=O)C2(C)C (centres undefined)	5.5%	14.3	u	-102.4*	11.3%	u
COc1cccc(CNCc2ccc(OC)cc2OC)c1	x	0.9	-5.9%	-56.5*	u	u
CC(C)(C)n1nc(-c2ccc(Cl)cc2)c2c(N)ncnc21	7.3%	-5.9	11.2%	-9.2	8.2µM*!	18.4µM*!
CCCCCn1cnc2sc(-c3ccccc3)cc2c1=O	-5.9%	7.1	u	-14.6	-19.4%	-7.3%
O=C(CNC(=O)c1ccccc1)OCC(=O)c1ccccc1	-3.3%	-7.9	x	x	0.3%	u
COc1cc(OC)cc(-c2c(-c3cccs3)c3cc(-c4ccc(OC)c(F)c4)ccc3n2C)c1	1.2%	3.7	14.6%	-2.7	u	18.4µM*
CCOc1cc2[nH]c(=O)n(Cc3ccc(C(=O)N4CCN(c5cccc(Cl)c5)CC4)cc3)c(=O)c2cc1OCC	-0.5%	x	x	x	3.66µM*	2.59µM*
CNC[C@@H](CC1CCCCC1)NC[C@H](CC(C)C)NCCc1cccc(C(F)(F)F)c1	x	u	u	-111.1*	5.17µM*	5.17µM*
CCOc1ccc(NC(=O)CN(C)C(=O)Cc2ccc3c(c2)OCCO3)cc1OCC	x	x	x	-22.4	-18.5%	u
O=C(NCc1ccc2c(c1)CCN2C(=O)c1ccc(F)cc1)c1ccco1	1.5%	x	x	x	20.6µM*	u
CC(C)=CC1C(CO)C1(C)C (centres undefined)	11.7%[56.1 µM]	x	x	x	4.0%	8.7%
Cc1ccc(/C=C2\C(=O)ON=C2c2ccccc2)o1	0.0%	-8.0	0.0%	0.4	-8.2%	0.0%
CCCc1nc2ccccc2c(=O)n1/N=C/c1ccc(O)cc1O	5.1%	-13.0	u	0.0	u	-21.5%
N#CC1(Nc2ccc3ccccc3c2)CCCC1	x	-0.8	x	7.3	13.8%	-7.2%
COC(=O)C1=C(C(=O)OC)SC2(S1)C(C(=O)OC)=C(C(=O)OC)SC1=C2c2cccc(C)c2NC1(C)C	7.0%	-11.5	0.6%	-7.4	9.2µM*	23.1µM*
O=C(Oc1ccc([N+](=O)[O-])cc1)c1cccnc1	-2.7%	-20.1	-2.9%	-3.9	3.9%	-19.6%
CCOC(=O)c1c(C)[nH]c(C)c1S(=O)(=O)NCC(=O)N1CCN(c2ccccc2OC)CC1	7.9%	x	x	x	u	-18.6%
O=C(Cn1c(=O)nc(-c2ccccc2)c2cc(Cl)ccc21)N1CCN(c2ccccc2F)CC1	6.2%	x	x	x	u	-21.8%
COc1ccc(C)cc1NC(=O)CCNC(=O)Cn1ccc2ccccc2c1=O	3.4%	25.7	-1.2%	19.5	-3.9%	1.8%
O=C1CSC(=S)N1Cc1ccccc1	x	x	x	-9.7	u	20.6µM*
SMILES	TDP1 block	Giardia kill	ELG1 DNA repair	IL-1B inflam inh	TDP1 cell CPT	TDP1 cell noCPT
COc1ccccc1CNC(=O)C1CCN(c2nc3ccc(Cl)cc3[nH]2)CC1	5.4%	x	x	x	u	u
CC(C)CCN(C(=O)Nc1ccc(Cl)c(Cl)c1)C1CCN(C(C)C)CC1	5.2%	x	x	x	14.6µM*	14.6µM*
O=C(NC12CC3CC(CC(C3)C1)C2)c1ccc(-c2ccc(Br)cc2)o1	0.0%	-2.2	u	u	23.1µM*	16.4µM*
O=C(/C=C/c1ccccc1)NC(NC(=S)Nc1cc(Cl)ccc1Cl)C(Cl)(Cl)Cl (centres undefined)	6.2%	-2.7	-1.9%	-65.8*	5.17µM*	5.17µM*
NC(=S)NN=C1CSSC1	x	x	x	-100.0*	7.31µM*	3.66µM*
CC(C)N(Cc1nc(-c2ccc(Cl)cc2)no1)Cc1nccn1C	-8.2%	48.6	-25.0%	-13.0	u	16.4µM*
Cc1noc(C)c1C(=O)OC(C)C(=O)N(C)c1ccccc1 (centres undefined)	0.3%[56.1 µM]	12.9	7.0%	0.0	-2.6%	3.8%
CCCCNC(=O)c1nc(C2CCN(S(=O)(=O)c3ccccc3C(F)(F)F)CC2)oc1-c1ccccc1	x	x	x	2.7	23.1µM*	16.4µM*
O=C(c1cccc(OC2CCN(Cc3ccc(F)cc3Cl)CC2)c1)N1CCCC1	1.6%	7.2	-28.0%	13.7	20.6µM*	u
NC(=S)N/N=C/c1ccc(C23CC4CC(CC(C4)C2)C3)cc1	x	-4.5	4.7%	16.2	9.2µM*	3.66µM*
Cc1cccc(NC(=S)NCc2ccccc2Cl)c1C	5.1%	2.2	u	-11.0	u	u
CC(=O)Nc1ccc([C@H]2[C@H](C)CC[C@H]3C(=O)N4[C@@H](CC[C@@H](C)[C@@H]4c4ccc(NC(C)=O)cc4)C(=O)N32)cc1	3.9%	x	13.8%	x	x	x
Cc1ccc(SCC(=O)N(C)CC(=O)Nc2cccc(F)c2)c(C)c1	-4.4%	0.2	17.5%	-52.9*	-22.2%	u
Cc1ccc(S(=O)(=O)NC(=O)Nc2ccc(C)cn2)cc1	10.3%	-15.7	0.9%	2.5	11.3%	-17.0%
Cc1ccccc1C(=O)N(Cc1nc(-c2ccc(Cl)cc2)no1)C(C)C	0.0%	x	x	x	14.6µM*	20.6µM*
CCNc1ncc2nc(-c3ccc(OC)cc3)c(=O)n(C)c2n1	x	x	x	x	u	-6.5%
O=C1c2[nH]nc(-c3ccccc3O)c2C(c2cccc(Cl)c2)N1Cc1ccco1 (centres undefined)	9.4%	-0.6	-7.4%	-12.0	u	18.4µM*
